Results: the supplement of paper PMC6555819

Columns and labels:
Assay in all cases: PBM binding z-score (relative to random genomic background probes); higher = stronger binding; sequences stand for … in GC…GCGATTGACAGCGTAGAATGAAGG
[1] = test system: PPARg:RXRa DBDmut IVT, anti-RXR (DBD mutation: RXRa K156A/R161A, NR concentration 270 nM, RXRa partner concentration 90 nM)
How it was run: (§1)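 Ligand-free nuclear receptor dimers were applied to custom Agilent 4×180K protein-binding microarrays whose double-stranded probes carried direct-repeat seeds, single-nucleotide variants, half-site ablations and random human genomic background sequences in 34-nt variable regions. Incubation lasted 1 h. Binding z-scores were computed against the random background probes from regression-normalized fluorescence.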

[2] = test system: PPARg:RXRa IVT, anti-PPARg (NR concentration 270 nM, RXRa partner concentration 90 nM)
How it was run: as §1

[3] = test system: PPARg DBDmut:RXRa IVT, anti-PPARg (DBD mutation: PPARg1 K132A/R137A, NR concentration 270 nM, RXRa partner concentration 90 nM)
How it was run: as §1

[4] = test system: PPARg DBDmut IVT, anti-PPARg (DBD mutation: PPARg1 K132A/R137A, NR concentration 270 nM)
How it was run: as §1

[5] = test system: PPARg homodimer (NR concentration 180 nM)
How it was run: as §1

[6] = test system: PXR:RXRa (NR concentration 270 nM, RXRa partner concentration 90 nM)
How it was run: as §1

[7] = test system: PXR homodimer (NR concentration 270 nM)
How it was run: as §1

[8] = test system: RARa:RXR (NR concentration 270 nM, RXRa partner concentration 90 nM)
How it was run: as §1

[9] = test system: RARa homodimer (NR concentration 270 nM)
How it was run: as §1

[10] = test system: RARb:RXRa (NR concentration 270 nM, RXRa partner concentration 90 nM)
How it was run: as §1

| Sequence | PBM binding z-score [1] | PBM binding z-score [2] | PBM binding z-score [3] | PBM binding z-score [4] | PBM binding z-score [5] | PBM binding z-score [6] | PBM binding z-score [7] | PBM binding z-score [8] | PBM binding z-score [9] | PBM binding z-score [10] |
| --- | --- | --- | --- | --- | --- | --- | --- | --- | --- | --- |
| ATACCAAGGTGATCGTGAGGTCGTCGATACTAAC | 0.722 | 1.25 | 0.727 | 0.964 | 0.798 | 2.36 | 0.524 | 1.84 | 0.592 | 1.3 |
| TAGAGTAGGTTAGGGGCATTCAGAATGGCGTCGA | 2.77 | 3.28 | 1.38 | 0.566 | 1.85 | 1.08 | 1.72 | 0.913 | 1.66 | 1.81 |
| AGTCAAAGTTCAGGACGAGGTAAGGTAAAGCACG | -0.019 | 1.69 | 0.348 | -0.0383 | 2.01 | 2.5 | 1.18 | 2.42 | 1.06 | 4.4 |
| CCTTACGGGTCACGAGGATATAGCACGACGAGCG | 3.74 | 4.93 | 1.1 | 0.884 | 2.13 | 3.42 | -0.093 | 4.41 | 1.37 | 4.59 |
| CCTGCTAGGTCATGGTTAGCTAATCTACAGTATG | 4.51 | 3.71 | 1.31 | 0.491 | 3.42 | 1.38 | -0.137 | 2.44 | -0.015 | 3.65 |
| GCTAGTTGGTTAGTAAAAGGTCACACACCGGTCG | 0.595 | 2.29 | 0.167 | 0.647 | 4.26 | 5.09 | 1.29 | 6.05 | 3.17 | 3.99 |
| CATACAGGGTCAACTAGGCCAGAGTAGGGACGGC | 2.92 | 4.23 | 1.17 | 0.243 | 2.2 | 3.61 | 0.451 | 4.7 | 0.953 | 4.66 |
| TCTCGTAGATCAACAGGAGGTTAAGAAAGATCGA | 1.41 | 0.00538 | 0.397 | -0.0394 | 0.0333 | 0.901 | -0.13 | 1.21 | 0.12 | 0.48 |
| TGTCAAAGTTAAAAGGTAACGTAAGTATCCACAC | -0.253 | 2.08 | 1.24 | 0.84 | 0.261 | 0.715 | 0.361 | 1.23 | 0.69 | 1.33 |
| CCTACTGGGCCAAGGTCATTGTTCAGTCAAAGCA | 3.1 | 4.53 | 1.57 | -0.159 | 3.54 | 3.62 | 1.49 | 3.79 | -0.126 | 3.25 |
| GCATATAGGTAATACAAGATGAAAGTCCGATTGT | 4.04 | 2.21 | 1.01 | 1.1 | 0.319 | 0.0663 | 0.0386 | 0.202 | 0.786 | -0.216 |
| CCTGCTAGGTCATTGTCAGCTAATCTACAGTATG | 4.13 | 3.2 | 0.372 | 0.337 | 0.865 | 1.12 | -0.0805 | 1.77 | 0.00948 | 3.55 |
| TCATATAGGTAAACAGATGAAAGTCCGTAAGTTA | 3.98 | 2.76 | 1.5 | 0.808 | 0.603 | 0.869 | 0.583 | 0.622 | 1.28 | 0.483 |
| ACAGACAGGTGAGTGAAGGTAACTCAACTGGACG | 0.567 | 0.507 | -0.777 | -0.0154 | -0.369 | -0.316 | -0.108 | 0.0758 | -0.165 | 0.486 |
| ACTAGTTCGTCAGCTGAGGTCACACACAATTCGG | 0.735 | 2.22 | 0.493 | 1.22 | 2.47 | 5.11 | 2.76 | 4.66 | 1.82 | 3.52 |
| CCGAGTAGGTTATGGAGCATTCAGGCAACGGTGA | 3.11 | 2.34 | -1.14 | -0.703 | 0.952 | -0.208 | 0.0693 | 0.144 | 0.512 | 0.499 |
| ATCTCTAGGTAACTAGTTCAGTGAAAGAGAGGAC | 2.81 | 2.6 | 1.49 | 0.893 | 0.154 | 0.527 | 0.481 | 0.382 | 0.388 | 0.464 |
| ATCTCAAGGTAAAAGTTCAGTGAATCCCGAGGAT | -0.133 | 1.48 | 0.958 | 1.4 | 0.853 | 2.03 | 1.43 | 2.15 | 0.0495 | 2.62 |
| CCTGTTAGGTCATGGTCAGCTAATCTACAGTATG | 3.41 | 2.86 | 0.756 | 1.29 | 2.12 | 1.77 | 0.504 | 2.9 | 0.828 | 4.16 |
| ATCTCAAGGTAAAGTTCAGTGAAAGATCGATAGA | 0.17 | 1.36 | 1.42 | 1.27 | 1.71 | 2.26 | 2.1 | 1.78 | 1.65 | 2.97 |
| CGTCCAAGGTCAGCTGGTCAGTGAAAGCGACGTG | 2.4 | 2.17 | 0.5 | -0.832 | 2.63 | 2.67 | -0.135 | 3.24 | 1.47 | 4.79 |
| GCTAGTTGGTCAGTATAAGGTCACACACCGGTCG | 1.28 | 2.3 | 0.282 | 0.251 | 4.01 | 4.26 | 1.61 | 4.86 | 2.27 | 3.5 |
| ATCGAAAGGTCGTGAGGTTAGTATACAGAAAGGC | 0.453 | 2.21 | 1.19 | 1.52 | 2.32 | 3.74 | 0.823 | 4.8 | 1.16 | 3.99 |
| TCTTGTAAATCAACAGGAGGTTAAGAAAGATCGA | 1.98 | 0.596 | 0.712 | 0.346 | 0.585 | 1.13 | 0.241 | 1.26 | 0.881 | 0.847 |
